This is a sample that favours compounds with a hit; in the whole collection about 14% have one here.
Cycloheximide cs: counter-screen for Shiga toxin inhibitors: cycloheximide protein synthesis inhibition | max response, % | cell reporter, cycloheximide protein synthesis inhibition counterscreen | AID 2314 | 12% of 300,000 active; in the data active = max response mostly above about 13%, no sharp cut-off; inactive = mostly below about 14%; also: read at 38.3 µM for the half of the compounds with a filed dose
LmPK inhibitor: inhibitors of Leishmania mexicana pyruvate kinase; Q27686; AID 1721; Potency, µM (top dose mostly 57.5 µM), hits mostly inhibitors; purified LmPK, Kinase-Glo ATP luminescence, 1 h; 0.37% of 290,000 active
Target sequence (Q27686 whole entry, looked up): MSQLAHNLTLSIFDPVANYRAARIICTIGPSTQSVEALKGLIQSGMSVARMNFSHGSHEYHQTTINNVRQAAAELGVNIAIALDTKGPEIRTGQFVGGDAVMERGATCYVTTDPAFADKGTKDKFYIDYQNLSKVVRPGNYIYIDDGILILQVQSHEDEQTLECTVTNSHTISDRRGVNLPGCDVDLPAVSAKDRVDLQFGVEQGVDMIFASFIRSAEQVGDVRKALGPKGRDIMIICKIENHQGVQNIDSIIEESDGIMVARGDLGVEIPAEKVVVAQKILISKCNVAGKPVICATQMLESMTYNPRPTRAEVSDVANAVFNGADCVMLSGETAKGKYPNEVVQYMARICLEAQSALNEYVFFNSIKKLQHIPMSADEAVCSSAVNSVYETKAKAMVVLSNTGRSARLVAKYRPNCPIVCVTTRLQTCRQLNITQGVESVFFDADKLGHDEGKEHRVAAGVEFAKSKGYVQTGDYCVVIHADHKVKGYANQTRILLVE
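Purified LmPK (0.1 nM) converted ADP (0.1 mM) to ATP with PEP (0.5 mM) in imidazole buffer pH 7.2 with KCl and MgCl2, 1 h at room temperature. ATP was read by Kinase-Glo luminescence; data normalized to uninhibited and no-enzyme controls.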
Shiga toxin inh: blocks Shiga toxin action in Vero cells. Vero cells, Shiga toxin protein synthesis inhibition reporter. inhibition, % at 38.7 µM. 9.2% of 290,000 active; in the data active = inhibition mostly above about 28%, no sharp cut-off; inactive = mostly below about 43%
NS1 function inh: inhibitors of influenza NS1 protein function | 0.4% of 270,000 active | Potency, µM (titrated, usually from 46.1 µM) | AID 2326; calls by dose curve; also: actives are rising curves; nearly all actives have a fitted effect of over 50% in size
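OD600 was taken as the measure of yeast growth restored by compound in an NS1-expressing S. cerevisiae strain. Cells had been washed out of glucose medium and diluted 1:100 into galactose -URA medium, pH 6.0.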
Giardia FBPA inh: blocks Giardia fructose-bisphosphate aldolase activity | A8B2U2 | purified Giardia FBPA | Potency, µM (top dose mostly 59.6 µM), actives largely listed as inhibitors | 0.71% of 290,000 active; also: nearly all actives have a fitted effect of over 55% in size
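Giardia FBPA (40 nM reagent) was preincubated 10 min at RT with compound (up to 57.5 uM final), then substrate plus GAPDH/TPI/NAD/arsenate coupling system with diaphorase/resazurin was added; resorufin fluorescence (525/598 nm) was read after 20 min.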
Each line names hits and unclear results; the compound was inactive in the other large screens. Unless noted, calls follow the shape of the dose curve; as a rule, active = well fitted curve in the direction sought with a large enough effect; inconclusive = small, poorly fitted or top-dose-only effect, or another doubt; inactive = no such curve, though single readings can be large; an effect the other way counts as inactive or inconclusive.

COc1ccc(CC(=O)Nc2nc(-c3ccc(OC)c(OC)c3)cs2)cc1OC	none
CSc1cccc(NC(=O)C2CCCN(c3ncnc4c3nc3n4CCCCC3)C2)c1 (stereo unspecified)	none
CCn1c(-c2ccc(F)cc2)cnc1SCC(=O)N1CCCCC1C (stereo unspecified)	Cycloheximide cs 41, Shiga toxin inh 93
CCOc1ccc(NC(=O)c2nccnc2CO)cc1	Cycloheximide cs 46, LmPK inhibitor inconclusive, Shiga toxin inh 93
Cc1ccc(C)c(N(CC(=O)Nc2ccc(-c3nc4ccc(C)cc4s3)cc2)S(C)(=O)=O)c1	Cycloheximide cs 27.7, Shiga toxin inh 80.2
Clc1cccc(CN2CCSCC2)c1Cl	none
Cc1ccc(C(=O)NC(=S)NCC2CCCO2)cc1 (stereo unspecified)	Cycloheximide cs 65
N#Cc1c(NC(=O)/C=C/C(=O)O)sc2c1CCN(Cc1ccccc1)C2	none
CCOC(=O)c1ccc(Nc2cnc3ccccc3n2)cc1	Cycloheximide cs 47, Shiga toxin inh 78
O=C(Cc1ccc(F)cc1)Nc1ccc(F)c([N+](=O)[O-])c1	none
CC1N(C)c2cc(NC(=O)c3ccco3)c(P(=O)(Nc3ccc([N+](=O)[O-])cc3)N3CCOCC3)cc2C1(C)C (stereo unspecified)	Shiga toxin inh 56
O=C(Cn1ncc(Cl)c(Cl)c1=O)NCC1CCCCC1	Cycloheximide cs 30.5
Cc1ccc(-c2nc(-c3ccccc3)no2)c(Cl)c1	none
N#CC1=C2C=CC=CN2CC1=O	Cycloheximide cs 30.4, Shiga toxin inh 110.5
Cc1ccc(C(=O)NC(C#N)=C(Cl)Cl)cc1	none
CCCCCC/C=C/c1ccc(OC)c(C2C3C=CCC(C)C3C(=O)N2Cc2ccccc2)c1 (stereo unspecified)	none (no result: LmPK inhibitor, NS1 function inh)
Cn1cccc1CC(=O)N/N=C/C=C/c1ccccc1	Cycloheximide cs 25, Shiga toxin inh 82
O=C(c1cc[n+]([O-])cc1)N1CCc2c([nH]c3ccccc23)C1c1ccccc1Cl (stereo unspecified)	none
CCN(CC)C(=O)Oc1ccc2c(=O)c(-c3ccc(OC)cc3)c(C)oc2c1	none
COc1cccc(NS(=O)(=O)c2ccc(-n3cccn3)cc2)c1	none (no result: Giardia FBPA inh)
O=C(NNC(=S)Nc1ccccc1Cl)c1ccncc1	Cycloheximide cs 15
COc1cccc(NC(=O)Cc2nnc(SCC(=O)NC3CCCCC3)n2C)c1	none
S=C(NCc1cccs1)Nc1ccccc1Cl	Cycloheximide cs 24, Shiga toxin inh 44, NS1 function inh inconclusive
O=C(C1CC1)N1CCc2sccc2C1c1ccc(Cl)cc1 (stereo unspecified)	none
Oc1ccccc1-c1nc(/C=C/c2ccccc2)nn1-c1ccccc1	Cycloheximide cs 23
O=c1c2c(nc3cc(-c4ccccc4)[nH]n13)CCC2	Cycloheximide cs 58, LmPK inhibitor inconclusive, Shiga toxin inh 95
Cc1ccc(Nc2nnc(SCC(=O)Nc3ccccc3[N+](=O)[O-])s2)cc1	none
Cc1ccccc1OCc1nc2ccccc2c(=O)n1/N=C/c1cn[nH]c1-c1ccc(Br)cc1	Cycloheximide cs 13, NS1 function inh inconclusive
O=C(NC1CCCCC1)Oc1cc2oc(=O)sc2cc1Cl	Cycloheximide cs 16.2
CCC(=O)c1ccc(OCCSc2ncccn2)cc1	Cycloheximide cs 53, Shiga toxin inh 88
Cc1cc(OCC(=O)NC(C)(C)C)ccc1Cl	Cycloheximide cs 51, Shiga toxin inh 22
Cc1ccc(-c2[nH][nH]c(=O)c(=O)c2N=Nc2ccccc2)cc1	none
CCN(CC)C(=O)c1cc2c(=O)c3cc(Cl)ccc3oc2nc1C	NS1 function inh inconclusive
Cc1cccc(-c2nnc(SCC(=O)c3ccc(O)cc3O)n2C)c1	none
COC(=O)c1ccccc1NC(=O)CSc1nnc(-c2ccc(C)cc2)o1	Cycloheximide cs 32.8, Shiga toxin inh 54.7
c1ccc(-c2n[nH]c3c2CCC3)cc1	none
CN(C)c1ccc(C2Nc3ccccc3C(=O)N2CCCN2CCOCC2)cc1 (stereo unspecified)	Cycloheximide cs 30.6, Shiga toxin inh 43.0
Cc1ccc(C=Nc2cccnc2N)cc1	Cycloheximide cs 19, Shiga toxin inh 13, Giardia FBPA inh inconclusive
CCN(CC)S(=O)(=O)c1cccc(C(=O)N/N=C(\C)c2cccs2)c1	Cycloheximide cs 31.3, Shiga toxin inh 74.4 (no result: NS1 function inh)
COc1ccc([C@]23Cc4cc(C#N)ccc4C(O2)c2c(c4ccc(OC)cc4oc2=O)O3)cc1	none
CCc1ccc(-c2nc(SCC(=O)N3CCOCC3)n[nH]2)cc1	Cycloheximide cs 11.5, Shiga toxin inh 29.0 (no result: NS1 function inh)
Oc1ccc(C2=NNC(c3ccc(O)cc3)=NN2)cc1	none
COc1ccc(NC(=O)c2cc(-c3ccccc3O)n[nH]2)cc1Cl	Shiga toxin inh 51
ClC1(Cl)CC1CSc1nnc(-c2ccncc2)o1 (stereo unspecified)	Cycloheximide cs 19
Cc1ccc(NC(=O)NNC(=O)c2cc3ccccc3cc2O)c(C)c1	none
O=C(NC1CCCCC1)c1cc(S(=O)(=O)N2CCOCC2)c(Cl)cc1Cl	none
CC(C)[C@@H](CC(=O)N[C@@H]1CCCC[C@H]1C(=O)N[C@H](CC(=O)N[C@@H](CCC(=O)O)CC(=O)O)Cc1ccccc1)NC(=O)C[C@H](Cc1c[nH]c2ccccc12)NC(=O)[C@@H]1CNCC[C@H]1N	none (no result: Cycloheximide cs, LmPK inhibitor, Shiga toxin inh, NS1 function inh)
O=C(Nc1nc(-c2ccccc2)cs1)Nc1ccc(F)cc1F	Cycloheximide cs 28, Shiga toxin inh 59 (no result: NS1 function inh)
O=C(Nc1ccc(NC(=O)c2cccnc2)cc1)c1ccccc1	none (no result: Giardia FBPA inh)
O=C(O)/C=C/C(=O)NNC(=O)c1ccc(Cl)cc1Cl	Cycloheximide cs 27, Shiga toxin inh 58
COc1ccccc1-c1cc(Nc2ccn[nH]2)ncn1	none (no result: Cycloheximide cs, LmPK inhibitor, Shiga toxin inh, NS1 function inh)
CC1(C)CC(=O)C2=C(C1)O[C@@]1(CCCCN3C(=O)c4ccccc4C3=O)Cc3cc(C#N)ccc3C2O1	none
COc1ccc(OC)c(NC(=O)Nc2ccc3c(c2)OCO3)c1	Cycloheximide cs 14.6, Shiga toxin inh 55.9
COc1ccc(NC2CCCN(C(=O)c3ccc(C(C)=O)s3)C2)cc1 (stereo unspecified)	none
O=[N+]([O-])c1ccc(-c2nc(=S)c3c(o2)CCCC3)cc1	Cycloheximide cs 12
O=C(c1ccc(Cl)cc1)N1CCOc2ccccc21	none
COC(=O)[C@@H](NC(=O)O[C@@H]1C(=O)c2cc(Br)ccc2O[C@H]1c1ccc2c(c1)OCO2)C(C)C	none (no result: Cycloheximide cs, LmPK inhibitor, Shiga toxin inh, NS1 function inh)
Cc1n(CC(=O)c2ccc(F)cc2)c2ccccc2[n+]1C	none (no result: NS1 function inh)
CCOC(=O)C1CCN(S(=O)(=O)c2ccc(-c3nc4ccccc4s3)s2)CC1	Cycloheximide cs 45, Shiga toxin inh 69
CN(CCc1ccccn1)C(=O)c1cc(COc2ccc(F)cc2F)on1	none (no result: Giardia FBPA inh)
c1ccc(NNC2=NCCCCC2)cc1	none
O=C(Nc1cccc(Cl)c1Cl)C1CCN(C(=O)c2cccs2)CC1	none
Cc1ccc(S(=O)(=O)NCC(=O)N(CC2CCCO2)C(C(=O)NCC2CCCO2)C(C)C)cc1 (stereo unspecified)	none
C/C(=N/NC(=O)c1ccc(Br)s1)c1ccncc1	Cycloheximide cs 16 (no result: Giardia FBPA inh)
COc1ccc(OC)c(C(=O)c2ccc(C(=O)Nc3ccc4ccccc4c3)cc2)c1	Cycloheximide cs 50, Shiga toxin inh active
N#Cc1nc(COc2ccc(Br)cc2)oc1N1CCN(Cc2ccccc2)CC1	none

Screening data from PubChem BioAssay.
